Measured values reported in PubChem BioAssay (NCATS).
Values joined by “and” are separate entries in the source; they are usually repeats but may differ in a detail not shown here. Equal values may be shown once. Inconclusive results are not listed. Values without a mark were called inactive. Active and inactive are the calls of the source. Calls come from the whole dose curve; as a rule, active = well fitted inhibition curve with a large enough effect; inconclusive = small, poorly fitted or top-dose-only effect; inactive = flat fitted curve, though single readings scatter.

What follows are compounds tested on CP215 (assay: qHTS profiling for inhibitors of Plasmodium falciparum proliferation (AID 504749; note: nearly all actives have a fitted effect of over 60% in size;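 for activity, negative = inhibition: 0% = DMSO vehicle and full inhibition = artemisinin control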)). Settings: P. falciparum in erythrocytes, SYBR Green DNA, 72 h; series mostly up to 28.7 µM; activity, negative = inhibition: at the top concentration.
Procedure, shortened: (§1)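 Fluorescence of SYBR Green-bound parasite DNA, read at 485/535 nm, served as the growth measure. Infected erythrocytes were cultured with compound 72 h; artemisinin (0.29 uM) and DMSO wells defined the normalization range.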
Potency is the fitted concentration of half-maximal effect.

Going from `O=C(CCl)c1ccc(Oc2ccc(C(=O)CCl)cc2)cc1` to `O=C(CS(=O)C(c1ccccc1)c1ccccc1)NO` (configuration not stated), the “activity, negative = inhibition” value rises from -9.39% to -2.21%.

Going from `O=[N+]([O-])c1ccc(F)c([N+](=O)[O-])c1` to `O=[N+]([O-])c1ccccc1`, the “activity, negative = inhibition” value rises from -1.12% to 0.539%.

First: N#CC1(N2CCCCC2)CCCCC1
Second: O=C(OCCN1CCCCC1)C(O)(c1ccccc1)c1ccccc1
The “activity, negative = inhibition” value of the first is lower: -0.67% for the first, 11.5% for the second.

Going from `O=[N+]([O-])C(Br)(CO)CO` to `O=C(O)C(Cl)(Cl)Cl`, the “activity, negative = inhibition” value rises from 2.61% to 7.46%.

First: Clc1ccccc1Cl
Second: CNC1(c2ccccc2Cl)CCCCC1=O (configuration not stated)
The “activity, negative = inhibition” value of the first is higher: -0.114% for the first, -12.3% for the second.

First: CC(=O)O[C@H]1CC[C@H]2[C@@H]3CCC4=CC(=O)CCC4=C3C=C[C@]12C
Second: CCCCCCCCCC(=O)O[C@H]1CC[C@H]2[C@@H]3CCC4=CC(=O)CC[C@]4(C)[C@H]3CC[C@]12C
The “activity, negative = inhibition” value of the first is lower: -5.92% for the first, 0.888% for the second.

Compared with `CCCC(C)(COC(N)=O)COC(=O)NC1CC1` (configuration not stated), `CCOC(=O)c1ccccc1C(=O)OCC` is higher in “activity, negative = inhibition” value: 2.53% for the first, 13.8% for the second.

Going from `FC(F)OC(F)(F)C(F)Cl` (configuration not stated) to `ClC(Cl)(Cl)Cl`, the “activity, negative = inhibition” value rises from 1.56% to 3.43%.

First: O=C/C=C/c1ccccc1
Second: CC(Cc1ccccc1)NC=O (configuration not stated)
The “activity, negative = inhibition” value of the first is higher: 1.4% for the first, -1.54% for the second.

Compared with `S=C(S)N1CCNCC1`, `C[N+]1(C)C2CCC1CC(OC(=O)c1c[nH]c3ccccc13)C2` (configuration not stated) is higher in “activity, negative = inhibition” value: -2.13% for the first, -1.68% for the second.

Compared with `CNC(C)C(O)c1ccc(O)cc1` (configuration not stated), `NCC(O)c1cccc(O)c1` (configuration not stated) is lower in “activity, negative = inhibition” value: 1.99% for the first, 1.33% for the second.

Compared with `CCCCCCCCOC(=O)c1ccccc1C(=O)OCCCCCCCC`, `COC([CH2][Hg])CNC(=O)c1ccccc1OCC(=O)O` (configuration not stated) is higher in “activity, negative = inhibition” value: -0.399% for the first, 0.99% for the second.

First: CCCCCl
Second: C#CC(C)(O)CC (configuration not stated)
The “activity, negative = inhibition” value of the first is higher: 3.27% for the first, -1.48% for the second.

Going from `O=C1C2CC=CCC2C(=O)N1SC(Cl)(Cl)Cl` (configuration not stated) to `c1ccc2cc(CC3=NCCN3)ccc2c1`, the “activity, negative = inhibition” value falls from 5.35% to 1.82%.

Going from `ClC1C(Cl)C(Cl)C(Cl)C(Cl)C1Cl` (configuration not stated) to `O=CC=O`, the “activity, negative = inhibition” value falls from 5.94% to 4.84%.

Compared with `CC(=O)OO`, `[N-]=[N+]=CC(=O)OCC(N)C(=O)O` (configuration not stated) is higher in “activity, negative = inhibition” value: -4.78% for the first, -4.03% for the second.

For `N#CN`, the “activity, negative = inhibition” value was 0.424%.

In the case of `CN1C2CCC1CC(OC(c1ccccc1)c1ccc(Cl)cc1)C2` (configuration not stated), the Potency is reported as 10.7 µM (active).
With `CC(C)Nc1ccc(Nc2ccccc2)cc1` the Potency was 4.26 µM (active).
With `[O]=[Cr](=[O])([OH])[O][Cr](=[O])(=[O])[OH]` the Potency was “inactive”.
`CC(C)(C)c1cc(O)ccc1O` was tested, and the Potency was 10.7 µM (active).

Going from `CCC1(C)CC(=O)NC(=O)C1` to `O=S(=O)(O)c1cc(O)ccc1O`, the “activity, negative = inhibition” value falls from 12.1% [at 12.8 µM] to 1.22% [at 12.8 µM].

What follows are compounds tested on CP217 in the same assay as above. Settings: P. falciparum in erythrocytes, SYBR Green DNA, 72 h; series mostly up to 28.7 µM; activity, negative = inhibition: at the top concentration.
Procedure, shortened: as §1

Going from `O=C(CCl)c1ccc(Oc2ccc(C(=O)CCl)cc2)cc1` to `O=C(CS(=O)C(c1ccccc1)c1ccccc1)NO` (configuration not stated), the “activity, negative = inhibition” value falls from -5.42% to -11.9%.

Going from `O=[N+]([O-])c1ccc(F)c([N+](=O)[O-])c1` to `O=[N+]([O-])c1ccccc1`, the “activity, negative = inhibition” value rises from 2.02% to 10.3%.

First: N#CC1(N2CCCCC2)CCCCC1
Second: O=C(OCCN1CCCCC1)C(O)(c1ccccc1)c1ccccc1
The “activity, negative = inhibition” value of the first is higher: 1.05% for the first, -9.27% for the second.

Compared with `O=[N+]([O-])C(Br)(CO)CO`, `O=C(O)C(Cl)(Cl)Cl` is lower in “activity, negative = inhibition” value: 3.34% for the first, 3.04% for the second.

Going from `Clc1ccccc1Cl` to `O=C/C=C/c1ccccc1`, the “activity, negative = inhibition” value falls from 11.6% to -1.55%.

First: CC(=O)O[C@H]1CC[C@H]2[C@@H]3CCC4=CC(=O)CCC4=C3C=C[C@]12C
Second: CCCCCCCCCC(=O)O[C@H]1CC[C@H]2[C@@H]3CCC4=CC(=O)CC[C@]4(C)[C@H]3CC[C@]12C
The “activity, negative = inhibition” value of the first is lower: -0.359% for the first, 3.02% for the second.

Going from `CCCC(C)(COC(N)=O)COC(=O)NC1CC1` (configuration not stated) to `CCOC(=O)c1ccccc1C(=O)OCC`, the “activity, negative = inhibition” value rises from 3.68% to 5.7%.

First: FC(F)OC(F)(F)C(F)Cl (configuration not stated)
Second: ClC(Cl)(Cl)Cl
The “activity, negative = inhibition” value of the first is lower: 0.762% for the first, 1.42% for the second.

Compared with `S=C(S)N1CCNCC1`, `C[N+]1(C)C2CCC1CC(OC(=O)c1c[nH]c3ccccc13)C2` (configuration not stated) is higher in “activity, negative = inhibition” value: -2.52% for the first, 2.88% for the second.

Compared with `CNC(C)C(O)c1ccc(O)cc1` (configuration not stated), `NCC(O)c1cccc(O)c1` (configuration not stated) is higher in “activity, negative = inhibition” value: 1.54% for the first, 19.2% for the second.

Going from `CCCCCCCCOC(=O)c1ccccc1C(=O)OCCCCCCCC` to `COC([CH2][Hg])CNC(=O)c1ccccc1OCC(=O)O` (configuration not stated), the “activity, negative = inhibition” value falls from 3.37% to 2.98%.

First: CCCCCl
Second: C#CC(C)(O)CC (configuration not stated)
The “activity, negative = inhibition” value of the first is lower: 0.172% for the first, 4.82% for the second.

Compared with `O=C1C2CC=CCC2C(=O)N1SC(Cl)(Cl)Cl` (configuration not stated), `c1ccc2cc(CC3=NCCN3)ccc2c1` is lower in “activity, negative = inhibition” value: 1.26% for the first, -6.41% for the second.

Going from `CC(Cc1ccccc1)NC=O` (configuration not stated) to `[N-]=[N+]=CC(=O)OCC(N)C(=O)O` (configuration not stated), the “activity, negative = inhibition” value rises from 2.12% to 2.4%.

Going from `ClC1C(Cl)C(Cl)C(Cl)C(Cl)C1Cl` (configuration not stated) to `O=CC=O`, the “activity, negative = inhibition” value rises from -2.22% to 2.61%.

First: CC(=O)OO
Second: N#CN
The “activity, negative = inhibition” value of the first is higher: 8.5% for the first, 0.805% for the second.

For `CN1C2CCC1CC(OC(c1ccccc1)c1ccc(Cl)cc1)C2` (configuration not stated), the Potency was 7.08 µM (active).
`CC(C)Nc1ccc(Nc2ccccc2)cc1` was tested, and the Potency was 5.01 µM (active).
For `CNC1(c2ccccc2Cl)CCCCC1=O` (configuration not stated), the Potency was “inactive”.
In the case of `[O]=[Cr](=[O])([OH])[O][Cr](=[O])(=[O])[OH]`, the Potency is reported as “inactive”.
With `CC(C)(C)c1cc(O)ccc1O` the Potency was 8.91 µM (active).

First: CCC1(C)CC(=O)NC(=O)C1
Second: O=S(=O)(O)c1cc(O)ccc1O
The “activity, negative = inhibition” value of the first is lower: 0.431% [at 12.8 µM] for the first, 1.04% [at 12.8 µM] for the second.

The compounds below were run on CP237 in the same assay as above. Settings: P. falciparum in erythrocytes, SYBR Green DNA, 72 h; series mostly up to 28.7 µM; activity, negative = inhibition: at the top concentration.
Procedure, shortened: as §1

Compared with `O=C(CCl)c1ccc(Oc2ccc(C(=O)CCl)cc2)cc1`, `O=C(CS(=O)C(c1ccccc1)c1ccccc1)NO` (configuration not stated) is lower in “activity, negative = inhibition” value: 5.86% for the first, -0.32% for the second.

Going from `O=[N+]([O-])c1ccc(F)c([N+](=O)[O-])c1` to `O=[N+]([O-])c1ccccc1`, the “activity, negative = inhibition” value falls from 3.35% to 0.171%.

Compared with `N#CC1(N2CCCCC2)CCCCC1`, `O=C(OCCN1CCCCC1)C(O)(c1ccccc1)c1ccccc1` is lower in “activity, negative = inhibition” value: 3.25% for the first, 2.02% for the second.

Compared with `O=[N+]([O-])C(Br)(CO)CO`, `O=C(O)C(Cl)(Cl)Cl` is higher in “activity, negative = inhibition” value: 1.41% for the first, 7.09% for the second.

Going from `Clc1ccccc1Cl` to `O=C/C=C/c1ccccc1`, the “activity, negative = inhibition” value rises from 0.7% to 6.56%.

First: CC(=O)O[C@H]1CC[C@H]2[C@@H]3CCC4=CC(=O)CCC4=C3C=C[C@]12C
Second: CCCCCCCCCC(=O)O[C@H]1CC[C@H]2[C@@H]3CCC4=CC(=O)CC[C@]4(C)[C@H]3CC[C@]12C
The “activity, negative = inhibition” value of the first is lower: -2.96% for the first, 2.92% for the second.

Compared with `CCCC(C)(COC(N)=O)COC(=O)NC1CC1` (configuration not stated), `CCOC(=O)c1ccccc1C(=O)OCC` is higher in “activity, negative = inhibition” value: -1.16% for the first, -0.284% for the second.

Going from `FC(F)OC(F)(F)C(F)Cl` (configuration not stated) to `ClC(Cl)(Cl)Cl`, the “activity, negative = inhibition” value falls from 12.7% to 8.92%.

First: S=C(S)N1CCNCC1
Second: C[N+]1(C)C2CCC1CC(OC(=O)c1c[nH]c3ccccc13)C2 (configuration not stated)
The “activity, negative = inhibition” value of the first is lower: -3.47% for the first, 2.41% for the second.

Going from `CNC(C)C(O)c1ccc(O)cc1` (configuration not stated) to `NCC(O)c1cccc(O)c1` (configuration not stated), the “activity, negative = inhibition” value falls from 7.65% to -6.7%.

Compared with `CCCCCCCCOC(=O)c1ccccc1C(=O)OCCCCCCCC`, `COC([CH2][Hg])CNC(=O)c1ccccc1OCC(=O)O` (configuration not stated) is higher in “activity, negative = inhibition” value: -7.54% for the first, -7.22% for the second.

Going from `CCCCCl` to `C#CC(C)(O)CC` (configuration not stated), the “activity, negative = inhibition” value rises from -1.18% to 5.81%.

Compared with `O=C1C2CC=CCC2C(=O)N1SC(Cl)(Cl)Cl` (configuration not stated), `c1ccc2cc(CC3=NCCN3)ccc2c1` is lower in “activity, negative = inhibition” value: -10.4% for the first, -13.5% for the second.

Going from `CC(Cc1ccccc1)NC=O` (configuration not stated) to `[N-]=[N+]=CC(=O)OCC(N)C(=O)O` (configuration not stated), the “activity, negative = inhibition” value rises from -6.95% to -2.16%.

Going from `ClC1C(Cl)C(Cl)C(Cl)C(Cl)C1Cl` (configuration not stated) to `O=CC=O`, the “activity, negative = inhibition” value rises from 1.45% to 4.73%.

Going from `CC(=O)OO` to `N#CN`, the “activity, negative = inhibition” value falls from 1.23% to 0.606%.

`CN1C2CCC1CC(OC(c1ccccc1)c1ccc(Cl)cc1)C2` (configuration not stated) was tested, and the Potency was 11.2 µM (active).
For `CC(C)Nc1ccc(Nc2ccccc2)cc1`, the Potency was 7.94 µM (active).
With `CNC1(c2ccccc2Cl)CCCCC1=O` (configuration not stated) the Potency was 8.91 µM (active) and 7.94 µM (active).
With `[O]=[Cr](=[O])([OH])[O][Cr](=[O])(=[O])[OH]` the Potency was 11.2 µM (active).
In the case of `CC(C)(C)c1cc(O)ccc1O`, the Potency is reported as 6.31 µM (active).

Compared with `CCC1(C)CC(=O)NC(=O)C1`, `O=S(=O)(O)c1cc(O)ccc1O` is lower in “activity, negative = inhibition” value: 5.77% [at 12.8 µM] for the first, 4.41% [at 12.8 µM] for the second.
